{"source": "PubChem BioAssay (NCATS)", "note": "Records with an inconclusive call do not appear. The source made the active and inactive calls. The call rests on the fitted dose curve; in most records, active means well fitted curve in the direction sought with a large enough effect; inconclusive means small, poorly fitted or top-dose-only effect, or another doubt; inactive means no such curve, though single readings can be large; an effect the other way counts as inactive or inconclusive. Further: nearly all actives have a fitted effect of over 35% in size. Potency means the concentration at half of the fitted maximal effect."}
{"assay": "Quantitative highthroughput screen to assess conditional lethalithy of P12 Ichikawa cells grown in RPMI1640 with dialyzed fetal bovine serum (RPMI+ds) (AID 1963880);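 on viability: 100% = DMSO wells and 0% = empty wells on each plate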", "conditions": "ATP luminescence, 48 h; Potency: P12-Ichikawa viability; series mostly up to 45.8 µM; viability: at the top concentration", "in_short": "(§1)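 Each medium arm—HPLM with 10% dialyzed FBS, or RPMI1640 with 5 mM glucose and 10% untreated or dialyzed FBS—was screened against an 11-point, 3-fold compound titration for 48 h at 37 °C, with CellTiter-Glo luminescence as endpoint.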"}
{"smiles": "CNC(=O)c1c(-c2ccc(F)cc2)oc2cc(N(CCO)S(C)(=O)=O)c(C3CC3)cc12", "Potency": "5.9 µM (active)"}
{"smiles": "Cn1c(=O)c2c(ncn2CC(O)CO)n(C)c1=O", "note": "(configuration not stated)", "viability": "101% (inactive)"}
{"smiles": "COc1cc(-c2nn(C3CCC(N4CCN(C(C)=O)CC4)CC3)c3ncnc(N)c23)ccc1NC(=O)c1cc2ccccc2n1C", "note": "(configuration not stated)", "viability": "106% (inactive)"}
{"smiles": "O=C(Nc1ccc(OC(F)(F)F)cc1)c1sccc1NCc1ccnc2ccccc12", "Potency": "2.35 µM (active)"}
{"smiles": "C[C@H](NC(=O)C(=O)Nc1ccccc1C(C)(C)C)C(=O)N[C@@H](CC(=O)O)C(=O)COc1c(F)c(F)cc(F)c1F", "Potency": "14.8 µM (active)"}
{"smiles": "Cc1cn[nH]c1", "viability": "104% (inactive)"}
{"smiles": "C[C@]12C=CC(=O)C=C1CC[C@@H]1[C@@H]2C(=O)C[C@@]2(C)[C@H]1CC[C@]2(O)C(=O)CO", "viability": "95.3% [at 23.2 µM] (inactive)"}
{"smiles": "c1cnc2cc3c(cc2n1)C1CNCC3C1", "viability": "102% (inactive)"}
{"smiles": "CCCCCCCCCC(=O)N[C@@H](Cc1c[nH]c2ccccc12)C(=O)N[C@H](CC(N)=O)C(=O)N[C@@H](CC(=O)O)C(=O)N[C@@H]1C(=O)NCC(=O)N[C@@H](CCCN)C(=O)N[C@@H](CC(=O)O)C(=O)N[C@H](C)C(=O)N[C@@H](CC(=O)O)C(=O)NCC(=O)N[C@H](CO)C(=O)N[C@@H]([C@@H](C)CC(=O)O)C(=O)N[C@@H](CC(=O)c2ccccc2N)C(=O)O[C@@H]1C", "viability": "98% (inactive)"}
{"smiles": "C[C@H](Cc1ccc(O)c(O)c1)[C@@H](C)Cc1ccc(O)c(O)c1", "Potency": "16.6 µM (active)"}
{"smiles": "NS(=O)(=O)c1ccc(Nc2nc(OCC3CCCCC3)c3[nH]cnc3n2)cc1", "Potency": "0.296 µM (active)"}
{"smiles": "O=C(CN1C(=O)C2(CCCC2)NC[C@H]1c1cc(F)cc(F)c1)Nc1ccc2c(c1)C[C@@]1(C2)C(=O)Nc2ncccc21", "viability": "102% (inactive)"}
{"smiles": "Cc1cccc(Nc2nc(N[C@@H]3CCCC[C@H]3N)ncc2C(N)=O)c1", "Potency": "1.87 µM (active)"}
{"smiles": "COc1cc2c(Nc3ccc(NC(=O)c4ccccc4)cc3)ncnc2cc1OCCCN1CCOCC1", "Potency": "3.32 µM (active)"}
{"smiles": "CNCCCC12CCC(c3ccccc31)c1ccccc12", "Potency": "18.7 µM (active)"}
{"assay": "Quantitative highthroughput screen to assess conditional lethalithy of P12 Ichikawa cells grown in RPMI1640 with untreated serum (RPMI+s) (AID 1963881);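 on viability: 100% = DMSO wells and 0% = empty wells without cells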", "conditions": "ATP luminescence, 48 h; Potency: viability; series mostly up to 45.8 µM; viability: at the top concentration", "in_short": "as §1"}
{"smiles": "OCCNC1CCCc2c1[nH]c1ccc(-c3ccccc3)cc21", "note": "(configuration not stated)", "Potency": "18.7 µM (active)"}
{"smiles": "CNC(=O)c1c(-c2ccc(F)cc2)oc2cc(N(CCO)S(C)(=O)=O)c(C3CC3)cc12", "Potency": "6.62 µM (active)"}
{"smiles": "CN(C)CCOC(c1ccccc1)c1ccccc1", "viability": "79% (inactive)"}
{"smiles": "c1nc2nc(Nc3ccc(N4CCOCC4)cc3)nc(NC3CCCCC3)c2[nH]1", "Potency": "2.64 µM (active)"}
{"smiles": "Cn1c(=O)c2c(ncn2CC(O)CO)n(C)c1=O", "note": "(configuration not stated)", "viability": "101% (inactive)"}
{"smiles": "COc1cc(-c2nn(C3CCC(N4CCN(C(C)=O)CC4)CC3)c3ncnc(N)c23)ccc1NC(=O)c1cc2ccccc2n1C", "note": "(configuration not stated)", "viability": "101% (inactive)"}
{"smiles": "O=C(Nc1ccc(OC(F)(F)F)cc1)c1sccc1NCc1ccnc2ccccc12", "Potency": "2.35 µM (active)"}
{"smiles": "C[C@H](NC(=O)C(=O)Nc1ccccc1C(C)(C)C)C(=O)N[C@@H](CC(=O)O)C(=O)COc1c(F)c(F)cc(F)c1F", "Potency": "14.8 µM (active)"}
{"smiles": "C[C@]12C=CC(=O)C=C1CC[C@@H]1[C@@H]2C(=O)C[C@@]2(C)[C@H]1CC[C@]2(O)C(=O)CO", "viability": "90.7% [at 23.2 µM] (inactive)"}
{"smiles": "c1cnc2cc3c(cc2n1)C1CNCC3C1", "viability": "101% (inactive)"}
{"smiles": "C[C@H](Cc1ccc(O)c(O)c1)[C@@H](C)Cc1ccc(O)c(O)c1", "Potency": "18.7 µM (active)"}
{"smiles": "NS(=O)(=O)c1ccc(Nc2nc(OCC3CCCCC3)c3[nH]cnc3n2)cc1", "Potency": "0.372 µM (active)"}
{"smiles": "O=C(CN1C(=O)C2(CCCC2)NC[C@H]1c1cc(F)cc(F)c1)Nc1ccc2c(c1)C[C@@]1(C2)C(=O)Nc2ncccc21", "viability": "101% (inactive)"}
{"smiles": "Cc1cccc(Nc2nc(N[C@@H]3CCCC[C@H]3N)ncc2C(N)=O)c1", "Potency": "3.32 µM (active)"}
{"smiles": "COc1cc2c(Nc3ccc(NC(=O)c4ccccc4)cc3)ncnc2cc1OCCCN1CCOCC1", "Potency": "4.69 µM (active)"}
{"smiles": "CNCCCC12CCC(c3ccccc31)c1ccccc12", "Potency": "18.7 µM (active)"}
{"assay": "Quantitative highthroughput screen to assess conditional lethalithy of SEM cells grown in Human Plasma-Like Medium with dialyzed fetal bovine serum (HPLM+ds) (AID 1963882)", "conditions": "SEM B-ALL cells in HPLM+ds, CellTiter-Glo viability, 48 h; series mostly up to 45.8 µM; viability: at the top concentration", "in_short": "as §1"}
{"smiles": "CNC(=O)c1c(-c2ccc(F)cc2)oc2cc(N(CCO)S(C)(=O)=O)c(C3CC3)cc12", "Potency": "1.32 µM (active)"}
{"smiles": "NC1(c2ccc(-c3nc4ccn5c(=O)[nH]nc5c4cc3-c3ccccc3)cc2)CCC1", "Potency": "1.66 µM (active)"}
{"smiles": "CN(C)CCOC(c1ccccc1)c1ccccc1", "viability": "82.5% (inactive)"}
{"smiles": "CN1CCN(c2cc(C(=O)Nc3ccc4c(c3)-c3c(c(C(N)=O)nn3-c3ccc(F)cc3)CC4)c(Cl)cn2)CC1", "Potency": "23.5 µM (active)"}
{"smiles": "Cn1c(=O)c2c(ncn2CC(O)CO)n(C)c1=O", "note": "(configuration not stated)", "viability": "120% (inactive)"}
{"smiles": "N#CCNC(=O)c1ccc(-c2ccnc(Nc3ccc(N4CCOCC4)cc3)n2)cc1", "Potency": "11.8 µM (active)"}
{"smiles": "COc1cc(-c2nn(C3CCC(N4CCN(C(C)=O)CC4)CC3)c3ncnc(N)c23)ccc1NC(=O)c1cc2ccccc2n1C", "note": "(configuration not stated)", "viability": "95.9% (inactive)"}
{"smiles": "O=C(Nc1ccc(OC(F)(F)F)cc1)c1sccc1NCc1ccnc2ccccc12", "Potency": "2.96 µM (active)"}
{"smiles": "C[C@H](NC(=O)C(=O)Nc1ccccc1C(C)(C)C)C(=O)N[C@@H](CC(=O)O)C(=O)COc1c(F)c(F)cc(F)c1F", "Potency": "5.26 µM (active)"}
{"smiles": "C[C@]12C=CC(=O)C=C1CC[C@@H]1[C@@H]2C(=O)C[C@@]2(C)[C@H]1CC[C@]2(O)C(=O)CO", "viability": "93.4% [at 23.2 µM] (inactive)"}
{"smiles": "c1cnc2cc3c(cc2n1)C1CNCC3C1", "viability": "104% (inactive)"}
{"smiles": "CCCCCCCCCC(=O)N[C@@H](Cc1c[nH]c2ccccc12)C(=O)N[C@H](CC(N)=O)C(=O)N[C@@H](CC(=O)O)C(=O)N[C@@H]1C(=O)NCC(=O)N[C@@H](CCCN)C(=O)N[C@@H](CC(=O)O)C(=O)N[C@H](C)C(=O)N[C@@H](CC(=O)O)C(=O)NCC(=O)N[C@H](CO)C(=O)N[C@@H]([C@@H](C)CC(=O)O)C(=O)N[C@@H](CC(=O)c2ccccc2N)C(=O)O[C@@H]1C", "viability": "94.3% (inactive)"}
{"smiles": "NS(=O)(=O)c1ccc(Nc2nc(OCC3CCCCC3)c3[nH]cnc3n2)cc1", "Potency": "0.469 µM (active)"}
{"smiles": "O=C(CN1C(=O)C2(CCCC2)NC[C@H]1c1cc(F)cc(F)c1)Nc1ccc2c(c1)C[C@@]1(C2)C(=O)Nc2ncccc21", "viability": "79.5% (inactive)"}
{"smiles": "COc1cc2ncnc(Nc3cccc(Cl)c3)c2cc1OC", "Potency": "0.332 µM (active)"}
{"smiles": "COc1ccc(-c2cc3c(C)nc(N)nc3n(C3CCC(OCCO)CC3)c2=O)cn1", "note": "(configuration not stated)", "Potency": "0.833 µM (active)"}
